About 83,000 compounds went through this panel and 20% of them were active in at least one assay; those are over-represented in the sample as a whole.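 Assay: single dose, 48 h. Readout: percent growth (0 = no net growth; negative = cell death). Active: <10.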 A number with no mark means an inactive call. Calls of active or inactive are those of the source.
How the values were obtained:
Assay in all cases: NCI-60 one-dose screen, 48 h (100 = growth as untreated, 0 = no growth, -100 = all killed)
Conditions in all cases: 10 µM unless noted
[1] = system: RPMI-8226 leukemia
[2] = system: OVCAR-8 ovarian
[3] = system: OVCAR-5 ovarian
[4] = system: OVCAR-4 ovarian
[5] = system: SK-OV-3 ovarian
[6] = system: IGROV1 ovarian
[7] = system: OVCAR-3 ovarian
[8] = system: HS 578T breast
[9] = system: NCI/ADR-RES ovarian
[10] = system: T-47D breast
[11] = system: BT-549 breast
[12] = system: MDA-MB-435 melanoma
[13] = system: SW-620 colon
[14] = system: MCF7 breast
[15] = system: HCT-116 colon
[16] = system: HCC-2998 colon
[17] = system: KM12 colon
[18] = system: SR leukemia

Row | Compound | growth [1] | growth [2] | growth [3] | growth [4] | growth [5] | growth [6] | growth [7] | growth [8] | growth [9] | growth [10] | growth [11] | growth [12] | growth [13] | growth [14] | growth [15] | growth [16] | growth [17] | growth [18]
1 | O=[N+]([O-])c1c(O)c(CNCCCO)cc(CNCCCO)c1O | 116% | 106% | 108% | 105% | 106% | 2.99% (active) | 152% | 97.1% | 104% | 113% | 119% | 111% | 96.3% | 112% | 97.4% | 106% | 138% | 
2 | C/C(=N\N=C(/C)c1cccc([N+](=O)[O-])c1)c1cccc([N+](=O)[O-])c1 |  | 79.6% | 97.9% | 42.1% |  | 104% | 58.1% | 78.8% | 93.9% |  | 46.6% | 98.9% | 101% | 86.8% | 89.8% | 98% | 97.9% | 86.4%
3 | OCC1CCC(O)C(CO)N1 (centres undefined) |  | 112% | 88.4% | 94.6% | 118% | 110% | 107% |  | 118% | 111% | 100% | 102% | 101% | 92.6% | 102% | 115% | 103% | 101%
4 | C=C1C(=O)C2CCC1C2 (centres undefined) |  | 109% | 101% | 111% | 105% | 111% | 95.2% | 73.7% | 105% | 98.7% | 93% |  | 101% | 109% | 105% | 97% |  | 96.7%
5 | CCCCN(C(=O)CC)c1ccccc1 | 85.1% | 101% | 105% | 105% | 114% | 102% | 111% | 99.4% | 110% | 110% | 104% | 108% | 98.7% | 100% | 99.8% | 112% |  | 
6 | CCN(Cc1ccc(Cl)c(Cl)c1)c1ccc2nc(N)nc(N)c2c1C | -54% (active) | -59.9% (active) | -100% (active) | -88.2% (active) | -97.6% (active) | -79% (active) | -93.2% (active) | -42.5% (active) | -94.4% (active) | -78% (active) | 46.4% | -77.4% (active) | -78.2% (active) | -92.9% (active) | -82.4% (active) | -93.6% (active) |  | 
7 | COc1cc(C(=O)N2CCN(c3ccccc3)CC2)c2ccccc2n1 | 35.1% | 14.3% | 39.4% | 57.5% | 5.77% (active) | 17.4% | -33.5% (active) | 27% | -43.6% (active) | 51.1% | 12.7% | -24.2% (active) | 25.2% | 15.8% | 8.75% (active) | -20.3% (active) | 2.35% (active) | 
8 | CC(C)N(C(=O)c1ccccc1)C(C)C |  | 111% | 96.3% | 109% | 114% | 116% | 108% | 108% | 115% | 99.5% | 106% |  | 104% |  | 104% | 98.3% | 111% | 110%
9 | Clc1cccc(Cl)c1C1CSc2ccccc2N=C1c1ccccc1 (centres undefined) |  |  | 101% | 73% | 96.5% | 91.8% | 69.6% | 88.1% | 73.3% | 65.4% | 42% | 15.4% | 3.48% (active) | 9.8% (active) | 19.3% | 95.4% |  | -14% (active)
10 | CCOc1ccc(NC(=S)N2CCC(CCCC3CCN(C(=S)Nc4ccc(OCC)cc4)CC3)CC2)cc1 |  | 92.2% | 102% | 85.1% | 91.1% | 94.5% | 79.3% | 85.3% | 94% | 67.8% |  | 90.4% |  | 84.1% | 84.5% | 85.6% | 90.6% | 95.2%
11 | Oc1cc2ccccc2c(-c2c(O)c(O)cc3ccccc23)c1O | -33.3% (active) | 39% | 51.8% | 27.3% | 31.7% | -47.5% (active) | 44.9% | 33.9% | 23% | 25.7% | 5.13% (active) | 10.5% | 49.4% | 12.3% | 29% | 38.6% | 52.5% | 

Reference: PubChem BioAssay (NCI)
